Of roughly 7,900 targets only a part is listed; those with a hit were picked by preference. About 0.6% of all pairs of compound and target were hits.
Legend:
Test in all cases: log2 fold change, soluble protein after heating vs DMSO (PISA); higher = thermal stabilisation; K562 cells, 10 uM, 30 min; active = over 0.2 and 3.5 SD of the protein, either way, in both replicates (recomputed)
[1] = compound: CC1=C(C=C(C=C1)NC(=O)C2=CC(=CC=C2)C(C)(C)C#N)NC3=CC4=C(C=C3)N=CN(C4=O)C
Outline: (§1)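 Aliquots of K562 cells (2×10^6 cells/mL) treated with 10 μM compound for 30 min were heated for 3 min over 48°C-58°C. After pooling and extraction in PBS with 0.5% NP-40 at 4°C, soluble protein from a 21,000xg, 90 min spin was quantified by TMTpro 16plex LC-MS/MS with channel sums equalised. Thermal stability is expressed against control samples, from duplicates, as a log2 fold change.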

[2] = compound: CC1=C(C=C(C=C1)NC(=O)C2=CC(=CC=C2)N(C)C)NC(=O)C3=CC=C(C=C3)O
Outline: as §1

[3] = compound: CC1=CC=C(C=C1)SC2=C3C=C(SC3=CN=C2)C(=O)N
Outline: as §1

[4] = compound: CC1=NC(=CC=C1)C2=C(N=C(N2)C(C)(C)C)C3=CC4=NC=CN=C4C=C3
Outline: as §1

[5] = compound: CCCCN(Cc1ccc(C(=O)NO)cc1)C(=O)Nc1ccccc1 [Nexturastat A]
Outline: as §1

[6] = compound: CCCS(=O)(=O)Nc1ccc(F)c(C(=O)c2c[nH]c3ncc(-c4ccc(Cl)cc4)cc23)c1F [vemurafenib]
Outline: as §1

[7] = compound: CCCS(=O)(=O)Nc1ccc(F)c(C(=O)c2c[nH]c3ncc(Cl)cc23)c1F
Outline: as §1

[8] = compound: CCCc1cc(C)[nH]c(=O)c1CNC(=O)c1cc(-c2ccnc(N3CCN(C)CC3)c2)cc2c1cnn2C(C)C
Outline: as §1

[9] = compound: CCN(CC)Cc1ccc2cc(COC(=O)Nc3ccc(C(=O)NO)cc3)ccc2c1 [givinostat]
Outline: as §1

[10] = compound: CCN(CCCOc1ccc2c(Nc3cc(CC(=O)Nc4cccc(F)c4)[nH]n3)ncnc2c1)CCOP(=O)(O)O [barasertib]
Outline: as §1

Measured: log2 fold change

ATF7 isoform 6 (UniProt P17544)
inactive: [1] 0.465 | [2] -0.163 | [3] -0.155 | [4] -0.085 | [5] -0.042 | [6] 0.045 | [7] 0.239 | [8] -0.032 | [9] -0.131 | [10] -0.033

BRD4 (UniProt O60885)
active: [5] -0.451
inactive: [1] 0.245 | [2] -0.272 | [3] 0.071 | [6] 0.046 | [7] -0.003 | [8] 0.017 | [9] -0.252 | [10] 0.021

ALG5 (UniProt Q9Y673)
Sequence of UniProt Q9Y673 (Q9Y673 whole entry, looked up): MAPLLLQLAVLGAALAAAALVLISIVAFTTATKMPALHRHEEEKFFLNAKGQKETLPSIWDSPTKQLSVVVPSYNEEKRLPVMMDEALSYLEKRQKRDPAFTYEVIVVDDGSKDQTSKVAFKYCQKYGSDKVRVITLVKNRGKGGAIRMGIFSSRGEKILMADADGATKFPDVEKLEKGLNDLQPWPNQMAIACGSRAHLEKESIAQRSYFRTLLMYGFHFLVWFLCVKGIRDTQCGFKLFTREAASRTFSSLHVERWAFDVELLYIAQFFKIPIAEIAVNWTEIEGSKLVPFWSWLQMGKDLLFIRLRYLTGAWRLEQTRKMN
inactive: [1] 0.039 | [2] 0.019 | [3] -0.001 | [4] 0.049 | [5] -0.055 | [6] 0.035 | [7] 0.059 | [8] 0.025 | [9] 0.01 | [10] 0.02

ARRDC1 (UniProt Q8N5I2)
Sequence of UniProt Q8N5I2 (Q8N5I2 whole entry, looked up): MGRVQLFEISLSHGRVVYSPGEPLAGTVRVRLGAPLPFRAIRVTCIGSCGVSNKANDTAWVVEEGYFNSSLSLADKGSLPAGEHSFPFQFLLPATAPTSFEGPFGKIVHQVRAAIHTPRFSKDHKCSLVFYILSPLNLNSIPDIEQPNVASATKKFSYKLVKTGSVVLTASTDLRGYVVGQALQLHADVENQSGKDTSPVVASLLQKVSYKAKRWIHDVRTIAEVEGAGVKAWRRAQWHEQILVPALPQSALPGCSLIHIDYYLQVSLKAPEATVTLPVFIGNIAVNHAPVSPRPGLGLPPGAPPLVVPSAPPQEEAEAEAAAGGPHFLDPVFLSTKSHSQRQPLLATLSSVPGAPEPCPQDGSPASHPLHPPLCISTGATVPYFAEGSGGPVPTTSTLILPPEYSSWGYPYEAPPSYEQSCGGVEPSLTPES
inactive: [1] -0.061 | [2] 0 | [3] 0.071 | [5] 0.021 | [6] 0.048 | [7] 0.039 | [8] 0.023 | [9] 0.136 | [10] -0.179

ABCA3 (UniProt Q99758)
inactive: [1] -0.029 | [2] 0.011 | [3] -0.008 | [4] -0.035 | [5] -0.142 | [6] -0.161 | [7] -0.112 | [9] 0.059 | [10] 0.196

APOH (UniProt P02749)
inactive: [1] -0.346 | [2] 0.265 | [3] 0.055 | [4] 0.192 | [6] 0.225 | [7] -0.063 | [8] -0.611 | [9] 0.046 | [10] -0.203

AIF1 (UniProt P55008)
Sequence of UniProt P55008 (P55008 whole entry, looked up): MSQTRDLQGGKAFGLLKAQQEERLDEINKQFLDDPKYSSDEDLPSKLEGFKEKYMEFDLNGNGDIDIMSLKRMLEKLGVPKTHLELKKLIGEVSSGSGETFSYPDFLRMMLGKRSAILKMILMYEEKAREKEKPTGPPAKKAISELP
inactive: [1] -0.042 | [2] -0.039 | [3] -0.056 | [5] 0.048 | [6] -0.112 | [7] 0 | [9] -0.057 | [10] -0.102

ADAM15 (UniProt Q13444)
inactive: [1] -0.045 | [2] 0.056 | [3] 0 | [4] -0.14 | [5] -0.016 | [6] -0.022 | [7] 0.007 | [9] 0.308 | [10] -0.043

ALDH2 isoform 2 (UniProt P05091)
inactive: [1] 0.075 | [2] -0.049 | [3] -0.106 | [5] -0.103 | [6] -0.023 | [7] -0.141 | [10] 0.099

ARF4 (UniProt P18085)
Sequence of UniProt P18085 (P18085 whole entry, looked up): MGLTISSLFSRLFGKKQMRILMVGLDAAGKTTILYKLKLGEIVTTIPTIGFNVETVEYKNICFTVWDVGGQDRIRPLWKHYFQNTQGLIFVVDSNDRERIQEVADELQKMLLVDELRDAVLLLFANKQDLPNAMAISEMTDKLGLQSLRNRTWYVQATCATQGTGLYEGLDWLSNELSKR
inactive: [1] 0.022 | [2] -0.014 | [3] 0 | [4] 0.012 | [5] -0.095 | [6] 0.02 | [7] 0.022 | [8] 0.023 | [9] 0.016 | [10] 0.048

BOP1 (UniProt Q14137)
Sequence of UniProt Q14137 (Q14137 whole entry, looked up): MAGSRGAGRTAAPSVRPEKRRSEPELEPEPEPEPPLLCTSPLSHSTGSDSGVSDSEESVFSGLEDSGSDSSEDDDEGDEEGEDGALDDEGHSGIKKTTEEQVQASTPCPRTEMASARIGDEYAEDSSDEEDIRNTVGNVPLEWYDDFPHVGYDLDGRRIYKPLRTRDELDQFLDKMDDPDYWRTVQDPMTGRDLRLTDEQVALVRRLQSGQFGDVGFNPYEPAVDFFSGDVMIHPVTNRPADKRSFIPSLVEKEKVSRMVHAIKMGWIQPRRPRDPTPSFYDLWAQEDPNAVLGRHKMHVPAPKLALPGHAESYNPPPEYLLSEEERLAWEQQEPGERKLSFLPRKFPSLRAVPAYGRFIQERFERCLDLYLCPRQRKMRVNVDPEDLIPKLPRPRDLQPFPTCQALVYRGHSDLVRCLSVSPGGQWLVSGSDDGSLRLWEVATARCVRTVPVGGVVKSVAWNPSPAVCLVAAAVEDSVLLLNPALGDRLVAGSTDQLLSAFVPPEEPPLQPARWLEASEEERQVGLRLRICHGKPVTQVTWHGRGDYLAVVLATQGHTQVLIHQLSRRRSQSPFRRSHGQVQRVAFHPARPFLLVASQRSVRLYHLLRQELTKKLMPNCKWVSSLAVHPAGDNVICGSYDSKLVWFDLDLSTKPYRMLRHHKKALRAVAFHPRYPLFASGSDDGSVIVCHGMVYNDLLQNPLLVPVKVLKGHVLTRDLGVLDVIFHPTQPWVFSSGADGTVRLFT
inactive: [1] -0.06 | [2] 0.007 | [3] 0.015 | [4] 0.023 | [5] 0.162 | [6] 0.047 | [7] -0.006 | [8] 0.055 | [9] 0.09 | [10] -0.054

BYSL (UniProt Q13895)
inactive: [1] 0.04 | [2] -0.042 | [3] -0.01 | [4] 0.016 | [5] 0.14 | [6] 0.079 | [7] 0.032 | [8] -0.024 | [9] 0.167 | [10] 0.014

AKR1C2 (UniProt P52895)
inactive: [1] -0.153 | [2] -0.222 | [3] -0.166 | [4] -0.077 | [5] 0.205 | [6] -0.046 | [7] -0.179 | [8] 0.024 | [9] 0.159 | [10] -0.018

BRD8 isoform 2 (UniProt Q9H0E9)
Sequence of UniProt Q9H0E9 (Q9H0E9 whole entry, looked up): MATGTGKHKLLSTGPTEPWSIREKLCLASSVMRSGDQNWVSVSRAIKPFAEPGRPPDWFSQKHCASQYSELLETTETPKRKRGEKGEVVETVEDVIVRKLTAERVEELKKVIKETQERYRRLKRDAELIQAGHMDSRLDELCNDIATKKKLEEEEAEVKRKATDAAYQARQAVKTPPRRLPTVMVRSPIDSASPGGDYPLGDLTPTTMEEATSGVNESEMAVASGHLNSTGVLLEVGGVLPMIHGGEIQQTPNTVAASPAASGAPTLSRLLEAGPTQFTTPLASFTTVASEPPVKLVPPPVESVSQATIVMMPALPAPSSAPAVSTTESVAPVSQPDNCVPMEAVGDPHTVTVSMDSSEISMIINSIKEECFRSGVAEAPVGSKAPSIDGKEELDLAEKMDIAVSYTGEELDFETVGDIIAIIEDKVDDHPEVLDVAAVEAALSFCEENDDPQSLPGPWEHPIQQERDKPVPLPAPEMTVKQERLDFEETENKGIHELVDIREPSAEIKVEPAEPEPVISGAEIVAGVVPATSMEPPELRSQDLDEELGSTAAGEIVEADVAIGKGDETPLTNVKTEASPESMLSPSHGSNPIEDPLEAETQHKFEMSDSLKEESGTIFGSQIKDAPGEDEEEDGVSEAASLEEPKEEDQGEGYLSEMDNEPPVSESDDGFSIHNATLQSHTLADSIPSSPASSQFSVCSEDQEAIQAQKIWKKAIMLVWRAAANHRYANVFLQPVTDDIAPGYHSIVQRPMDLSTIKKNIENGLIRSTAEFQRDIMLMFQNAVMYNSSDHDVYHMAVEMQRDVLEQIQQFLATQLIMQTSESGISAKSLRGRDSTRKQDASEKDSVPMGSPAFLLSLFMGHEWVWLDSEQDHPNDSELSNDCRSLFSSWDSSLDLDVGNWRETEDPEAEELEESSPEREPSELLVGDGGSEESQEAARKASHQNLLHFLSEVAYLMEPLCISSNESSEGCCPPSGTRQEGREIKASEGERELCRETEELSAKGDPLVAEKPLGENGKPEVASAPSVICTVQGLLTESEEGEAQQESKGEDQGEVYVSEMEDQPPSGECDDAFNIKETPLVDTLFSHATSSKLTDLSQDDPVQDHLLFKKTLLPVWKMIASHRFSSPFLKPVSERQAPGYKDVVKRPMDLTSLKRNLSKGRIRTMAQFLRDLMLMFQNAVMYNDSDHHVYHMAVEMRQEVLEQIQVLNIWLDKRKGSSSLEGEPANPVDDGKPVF
inactive: [1] -0.013 | [2] -0.333 | [3] -0.044 | [4] -0.023 | [5] -0.023 | [6] 0.183 | [7] 0.06 | [9] -0.126 | [10] -0.039

ATG9A (UniProt Q7Z3C6)
inactive: [1] -0.019 | [2] -0.017 | [3] 0.038 | [4] 0.008 | [5] -0.018 | [6] -0.006 | [7] 0.019 | [8] 0.007 | [9] 0.019 | [10] 0.045

AGAP3 isoform 4 (UniProt Q96P47)
Sequence of UniProt Q96P47 (Q96P47 whole entry, looked up): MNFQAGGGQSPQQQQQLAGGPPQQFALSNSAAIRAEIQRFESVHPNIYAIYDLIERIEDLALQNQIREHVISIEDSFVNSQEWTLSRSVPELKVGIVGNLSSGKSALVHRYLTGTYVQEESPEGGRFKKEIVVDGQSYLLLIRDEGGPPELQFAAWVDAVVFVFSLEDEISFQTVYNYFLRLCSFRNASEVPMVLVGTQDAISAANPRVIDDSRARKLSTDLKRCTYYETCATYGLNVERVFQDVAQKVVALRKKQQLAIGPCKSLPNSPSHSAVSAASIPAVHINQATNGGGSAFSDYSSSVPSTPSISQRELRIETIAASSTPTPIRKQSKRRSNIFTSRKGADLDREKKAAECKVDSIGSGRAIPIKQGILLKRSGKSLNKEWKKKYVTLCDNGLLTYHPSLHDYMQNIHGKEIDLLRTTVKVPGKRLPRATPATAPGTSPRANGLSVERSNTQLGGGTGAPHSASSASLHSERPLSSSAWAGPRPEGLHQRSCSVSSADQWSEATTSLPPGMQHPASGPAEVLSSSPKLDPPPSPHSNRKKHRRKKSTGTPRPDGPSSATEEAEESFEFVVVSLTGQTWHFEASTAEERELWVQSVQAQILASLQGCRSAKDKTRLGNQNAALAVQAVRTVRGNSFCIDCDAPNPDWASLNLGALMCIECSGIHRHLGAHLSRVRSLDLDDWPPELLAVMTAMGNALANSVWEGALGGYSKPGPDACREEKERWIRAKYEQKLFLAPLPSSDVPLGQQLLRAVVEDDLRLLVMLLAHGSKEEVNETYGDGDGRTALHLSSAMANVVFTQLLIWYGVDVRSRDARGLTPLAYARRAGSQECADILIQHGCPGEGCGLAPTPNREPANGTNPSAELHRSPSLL
inactive: [1] 0.037 | [2] 0.071 | [3] -0.039 | [4] -0.081 | [5] 0.252 | [7] -0.022 | [8] 0.089 | [9] 0.113 | [10] 0.199

BRIP1 (UniProt Q9BX63)
inactive: [1] -0.049 | [2] -0.007 | [3] -0.009 | [4] -0.03 | [5] 0.23 | [6] 0.184 | [7] 0.045 | [9] 0.004 | [10] -0.162

BTBD6 (UniProt Q96KE9)
inactive: [1] -0.061 | [2] -0.108 | [3] 0.003 | [5] 0.531 | [6] 0.002 | [7] 0.007 | [8] -0.017 | [9] 0.358 | [10] -0.017

BRD3 (UniProt Q15059)
inactive: [1] 0.261 | [2] 0.008 | [3] 0.035 | [4] -0.003 | [6] 0.198 | [7] -0.048 | [8] -0.017 | [10] -0.339
active: [9] -0.842

ARHGAP4 isoform 2 (UniProt P98171)
inactive: [1] -0.14 | [2] 0.039 | [3] -0.08 | [6] 0.047 | [7] -0.049 | [8] -0.194 | [9] 0.034 | [10] -0.466

ADD3 (UniProt Q9UEY8)
Sequence of UniProt Q9UEY8 (Q9UEY8 whole entry, looked up): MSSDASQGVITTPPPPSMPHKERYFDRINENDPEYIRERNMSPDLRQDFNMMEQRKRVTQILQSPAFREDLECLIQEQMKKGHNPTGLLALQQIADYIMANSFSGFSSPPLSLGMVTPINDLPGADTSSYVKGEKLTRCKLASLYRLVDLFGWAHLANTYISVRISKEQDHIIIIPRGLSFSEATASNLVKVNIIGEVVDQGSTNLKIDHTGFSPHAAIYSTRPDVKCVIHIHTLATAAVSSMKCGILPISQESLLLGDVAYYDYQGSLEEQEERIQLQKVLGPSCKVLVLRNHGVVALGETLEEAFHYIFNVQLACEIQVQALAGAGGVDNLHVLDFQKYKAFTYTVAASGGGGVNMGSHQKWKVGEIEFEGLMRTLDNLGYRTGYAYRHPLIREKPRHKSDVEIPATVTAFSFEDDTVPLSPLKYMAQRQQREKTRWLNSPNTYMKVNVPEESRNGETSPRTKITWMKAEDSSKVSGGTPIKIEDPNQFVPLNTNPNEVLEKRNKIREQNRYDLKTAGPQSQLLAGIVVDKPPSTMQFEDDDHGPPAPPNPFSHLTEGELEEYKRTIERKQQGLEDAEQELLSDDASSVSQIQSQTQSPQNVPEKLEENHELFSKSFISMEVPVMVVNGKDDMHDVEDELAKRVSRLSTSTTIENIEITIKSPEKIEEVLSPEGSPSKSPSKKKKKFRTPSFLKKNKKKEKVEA
inactive: [1] 0.024 | [2] 0.016 | [3] -0.015 | [4] -0.003 | [5] 0.021 | [6] -0.021 | [7] 0.006 | [8] -0.013 | [9] -0.043 | [10] -0.01

AMFR (UniProt Q9UKV5)
inactive: [1] -0.013 | [2] 0.01 | [3] -0.029 | [4] -0.104 | [5] -0.033 | [6] 0.005 | [7] 0.009 | [8] -0.042 | [9] 0.086 | [10] 0.041

ARGLU1 (UniProt Q9NWB6)
Sequence of UniProt Q9NWB6 (Q9NWB6 whole entry, looked up): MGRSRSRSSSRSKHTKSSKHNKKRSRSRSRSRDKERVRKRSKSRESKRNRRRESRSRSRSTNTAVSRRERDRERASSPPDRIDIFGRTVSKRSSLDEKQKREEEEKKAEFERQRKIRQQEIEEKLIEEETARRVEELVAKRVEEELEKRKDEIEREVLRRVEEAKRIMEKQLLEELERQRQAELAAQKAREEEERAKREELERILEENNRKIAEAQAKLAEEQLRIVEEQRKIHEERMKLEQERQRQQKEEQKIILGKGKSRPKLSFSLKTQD
inactive: [1] 0.046 | [2] 0.055 | [3] -0.136 | [4] -0.044 | [5] 0.147 | [6] 0.061 | [7] -0.045 | [8] -0.009 | [9] 0.001 | [10] -0.075

ABITRAM (UniProt Q9NX38)
inactive: [1] 0.011 | [2] -0.036 | [3] 0.062 | [4] 0.027 | [5] -0.114 | [6] 0 | [7] 0.095 | [8] -0.252 | [10] 0.03

ALDH2 (UniProt P05091)
active: [5] -0.264
inactive: [1] 0.089 | [2] 0.03 | [3] 0.039 | [4] 0.029 | [6] 0.044 | [7] -0.011 | [8] -0.012 | [9] 0.016 | [10] 0.003

AKR1C3 (UniProt P42330)
inactive: [1] -0.034 | [2] -0.207 | [3] 0.268 | [4] -0.007 | [5] 0.022 | [6] -0.032 | [7] 0.066 | [8] 0.289 | [9] -0.003 | [10] 0.014

AP2A2 isoform 2 (UniProt O94973)
inactive: [1] 0.084 | [2] 0 | [3] 0.01 | [4] 0.049 | [5] 0.004 | [6] -0.008 | [7] 0.002 | [8] 0.038 | [9] 0.003 | [10] 0.002

ALDH9A1 (UniProt P49189)
inactive: [1] 0.004 | [2] 0.004 | [3] -0.015 | [5] -0.125 | [6] 0.026 | [7] 0.005 | [8] 0.18 | [9] 0.058 | [10] 0.05

AARS2 (UniProt Q5JTZ9)
inactive: [1] -0.003 | [2] -0.047 | [3] 0.017 | [4] 0.079 | [5] -0.015 | [6] 0.045 | [7] 0.04 | [8] 0.049 | [9] 0.05 | [10] 0.058

BSCL2 isoform 4 (UniProt Q96G97)
inactive: [3] -0.073 | [5] -0.174 | [6] 0.179 | [7] -0.043 | [8] -0.124 | [9] 0.052 | [10] 0.199

ACVR1 (UniProt Q04771)
inactive: [1] -0.194 | [3] 0.011 | [5] 0.037 | [6] 0.015 | [7] 0.017 | [8] -0.149 | [9] 0.031

ATXN3 isoform 1 (UniProt P54252)
inactive: [2] -0.08 | [3] 0.012 | [4] -0.043 | [6] 0.005 | [7] 0.04 | [8] -0.016 | [9] 0.02 | [10] 0.179
